From PubChem BioAssay (NCATS)
Some of the results follow. Inconclusive results are not listed. Unmarked numbers belong to inactive results. The source made the active and inactive calls. The call rests on the fitted dose curve.
On the % scale 0 is the no-effect control and ±100 the full control effect; potency means the concentration at half of the fitted maximal effect.

What follows are compounds tested on Chikungunya virus nsP2 protease (assay: Confirmatory qHTS for inhibitors of NSP2Pro chikungunya virus (CHIKV) (AID 1964105; further: nearly all actives have a fitted effect of over 75% in size)). Settings: CHIKV nsP2 protease enzymatic activity; series mostly up to 25.5 µM; activity change, negative = inhibition: at the top concentration.
Excerpt: PI: Natalia J. Martinez Ph.D.
National Center for Advancing Translational Sciences (NCATS),
National Institute of Health (NIH), Rockville, Maryland
Chikungunya virus (CHIKV) is a mosquito-borne RNA virus that has emerged as one of the most important global arboviral threats in the last decade. Although the first CHIKV vaccine has recently been FDA approved for use in healthy adults at increased risk, to date, there are no available antiviral drugs for CHIKV infection. CHIKV nsP2 protease plays a crucial role in the processing of the viral polypeptide precursor to release enzymes required for viral replication, thus making it a promising drug target for antiviral discovery. Here, we established a high-throughput pipeline to identify small molecule inhibitors of nsP2 proteolytic activity. The pipeline is composed of a suite of 1,536-well in vitro assays to support quantitative high-throughput (qHTS) screening campaigns. Specifically, we developed a fluorescence resonance energy transfer (FRET)-based assay using a fluorogenic peptide substrate encompassing an endogenous cleavage site and purified recombinant protease domain (nsP2pro). Using this assay, we interrogated ~37,000 small molecules, including those in drug repurposing libraries as well as chemically diverse and medicinal chemistry-friendly compounds. Hits were selected for follow-up validation against full-length nsP2 and an additional peptide. FRET-based 1,536-well assays for papain, hepatitis C virus NS3-4A, and human furin proteases were implemented to characterize compound selectivity. […] Novel compounds were identified to be potential nsP2 inhibitors and molecular docking analyses were performed to explain the binding mode of selected hits. In vitro antiviral activity was evaluated for a subset of compounds using a high-throughput CHIKV infection assay. To our knowledge, the pipeline presented here is unprecedented for CHIKV antiviral discovery research.
PROTOCOL TABLE (as described by Inglese J, Shamu CE and Guy RK. 2007)
SEQUENCE No. (e.g., 1, 2, 3, etc.); […] (e.g., Cells, Incubation, Reagent, etc.); VALUE; DESCRIPTION.
1; Control / Compound; 20 nL; Echo 655 acoustic dispenser, Greiner 1536-well solid bottom black plate.
2; Enzyme; 4 uL; BioRAPTR FRD liquid dispenser (Beckman Coulter).
3; Incubation; 15 min; room temperature.
4; Reagent; 4 uL; 2.5 uM Peptide 2 substrate.
5; Incubation; 1 hr; room temperature.
6; Detection; Fluorescence; WiewLux microplate reader (PerkinElmer), 525 nm excitation, 598/25 nm emission.
NOTES (numbers refer to sequence numbers above).
1.Briefly, 20 nL DMSO, positive control ZnAc (20nM final concentration), and test compounds were transferred into a 1,536-well solid bottom black plate (789176-F, Greiner One) via Echo 655 acoustic dispenser (Beckman Coulter). For primary screens, compounds were tested at 7 concentrations, 1:3 dilution points ranging from 25 uM to 34 nM. Follow-up confirmatory screens were carried out at 11 concentrations, 1:3 dilution points from 25 uM to 0.42 nM.
2.Four uL nsP2pro enzyme mix (150 nM final concentration) in 10 mM Tris-HCl pH 8.0 with 0.01% Tween 20 assay buffer was dispensed into the plate using a BioRAPTR FRD liquid dispenser (Beckman Coulter).
3.The plate was incubated at room temperature (protected from light) for 15 min
4.Four microliter of peptide 2 substrate (2.5 uM final concentration) in assay buffer was added to the plate.
5.After 1 hour, plates were immediately read on a ViewLux high-throughput CCD imager (Exposure = 10 sec, Gain = High, Speed = Slow, Binning = 2X). The above assay was also incorporated in the NCATS HTS facility41, which allowed for robotic liquid and compound dispensing, microplate handling, and fluorescence reading.
Inglese J, Shamu CE and Guy RK, Reporting data from high throughput screening of small molecule libraries, Nature Chemical Biology, 2007, 3(8): 438-441. doi.org/10.1038/nchembio0807-438.
For `COC([CH2][Hg])CNC(=O)c1ccccc1OCC(=O)O` (stereo not drawn), the Potency was 2.25 µM (active).
With `Cn1nnnc1Sc1ncnc2n[nH]c(-c3cccc(S(C)(=O)=O)c3)c12` the Potency was 3.18 µM (active).
With `C=Cc1c(C)c2cc3nc(cc4[nH]c(cc5nc(cc1[nH]2)C(C)=C5CCC(=O)O)c(CCC(=O)OC)c4C)[C@@]1(C)C3=CC=C(C(=O)OC)[C@H]1C(=O)OC` the “activity change, negative = inhibition” value was 126%.
For `Oc1ccc(OC2CCCCO2)cc1` (stereo not drawn), the “activity change, negative = inhibition” value was -21.2%.
For `CCC(C)C(=O)OC1C(C)C2(O)C(C=C(CO)CC3(O)C(=O)C(C)=CC32)C2C(C)(C)C12OC(=O)C(C)C` (stereo not drawn), the “activity change, negative = inhibition” value was -4.03% [at 8.62 µM].
For `N#CSc1cc(SC#N)c(N)nc1N`, the Potency was 0.318 µM (active).
For `O=C(O)c1cccc(-n2[nH]c(-c3ccccc3)cc2=O)c1`, the “activity change, negative = inhibition” value was 29.6%.
In the case of `C[C@@H]1C[C@@H](O)[C@@]23CO[C@]2(CO)C[C@@H](O)CC3[C@@]12CC(c1ccoc1)OC2=O` (stereo partly drawn), the “activity change, negative = inhibition” value is reported as 28.5% [at 16.7 µM].
In the case of `CCOc1ccc(NC(=O)c2c(NC(=O)Cc3ccccc3)sc3c2CCCCC3)cc1`, the Potency is reported as 7.98 µM (active).
`CCc1ccccc1NC(=O)c1cnn(-c2ccc(F)cc2)c1C1CCNCC1` was tested, and the “activity change, negative = inhibition” value was -9.95%.
In the case of `CCOc1ccc(N(Cc2ccccc2)C(=O)c2nc(S(C)(=O)=O)ncc2Cl)cc1`, the Potency is reported as 3.18 µM (active).
`CCOc1ccc(NC(=O)c2c(NC(=O)Cc3ccccc3)sc3c2CCC(C)C3)cc1` (stereo not drawn) was tested, and the Potency was 7.11 µM (active).
With `C=CC(=O)c1ccc2ccccc2c1` the Potency was 6.34 µM (active).
